According to PubChem BioAssay (NCI):
About 83,000 compounds went through this panel and 20% of them were active in at least one assay; those are over-represented in the sample as a whole.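 Interpretation: 100, growth as untreated; towards 0, rising growth inhibition; 0, no net growth; 0 to -100, cell death. Compounds scoring below 10 were considered active.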 The source made the active and inactive calls.

Columns and labels:
Experiment in all cases: NCI-60 one-dose screen, 48 h (100 = growth as untreated, 0 = no growth, -100 = all killed)
Conditions in all cases: 10 µM unless noted
NCI-H23 lung = test system: NCI-H23 lung
NCI-H226 lung = test system: NCI-H226 lung
NCI-H322M lung = test system: NCI-H322M lung
HOP-62 NSCLC = test system: HOP-62 NSCLC
NCI-H460 lung = test system: NCI-H460 lung
HOP-92 NSCLC = test system: HOP-92 NSCLC
NCI-H522 lung = test system: NCI-H522 lung
A549/ATCC NSCLC = test system: A549/ATCC NSCLC
786-0 renal = test system: 786-0 renal
COLO 205 colon = test system: COLO 205 colon

Measured: growth

Nc1nc2c(c3ncccc13)C(c1cccc(Cl)c1)Cc1ncccc1-2 (centres undefined)
inactive: NCI-H23 lung 39.7% | NCI-H226 lung 75.8% | NCI-H322M lung 49.7% | HOP-62 NSCLC 20.1% | HOP-92 NSCLC 38.6% | A549/ATCC NSCLC 18.6% | 786-0 renal 22.6%
active: NCI-H460 lung 6.87% | NCI-H522 lung -14.5% | COLO 205 colon -21.5%

O=C(Cc1cccc(OC(F)(F)F)c1)Nc1ccc(CCCCc2nnc(NC(=O)Cc3ccccn3)s2)nn1
active: HOP-92 NSCLC -4.64%
inactive: NCI-H23 lung 80.3% | NCI-H226 lung 60.6% | NCI-H322M lung 39.8% | HOP-62 NSCLC 74.5% | NCI-H460 lung 74.2% | NCI-H522 lung 44.3% | A549/ATCC NSCLC 43.2% | 786-0 renal 46.3% | COLO 205 colon 88.8%

CC[N+]1(CC)CC[N+]2(CCCC(C)CC2)CC1 (centres undefined)
inactive: NCI-H23 lung 102% | NCI-H226 lung 104% | NCI-H322M lung 106% | HOP-62 NSCLC 106% | NCI-H460 lung 105% | HOP-92 NSCLC 96.4% | NCI-H522 lung 93.3% | A549/ATCC NSCLC 91.6% | 786-0 renal 99.9% | COLO 205 colon 113%

COc1cc(/C=C/C(=O)c2ccc(-n3cc(CN4CCN(c5cc6c(cc5F)c(=O)c(C(=O)O)cn6C5CC5)CC4)nn3)cc2)ccc1O
inactive: NCI-H23 lung 91.4% | NCI-H226 lung 82.1% | NCI-H322M lung 80.2% | HOP-62 NSCLC 67.7% | NCI-H460 lung 66.7% | HOP-92 NSCLC 79.3% | NCI-H522 lung 83.9% | A549/ATCC NSCLC 71.6% | 786-0 renal 53.9% | COLO 205 colon 106%

COc1ccc(C#Cc2ccc(=O)oc2-c2cc(OC)c(OC)c(OC)c2)cc1O
inactive: NCI-H23 lung 45.7% | NCI-H226 lung 71.3% | NCI-H322M lung 49.7% | HOP-62 NSCLC 28.6% | NCI-H460 lung 15.3% | HOP-92 NSCLC 48.4% | NCI-H522 lung 20.6% | A549/ATCC NSCLC 42.6% | 786-0 renal 54.3% | COLO 205 colon 69.4%

CC[C@]12C=CCN3CC[C@@]4(c5ccc(OC)cc5N(C)[C@H]4[C@@](O)(C(=O)OC)[C@@H]1OC(=O)CCC[P+](c1ccccc1)(c1ccccc1)c1ccccc1)[C@@H]32
inactive: NCI-H226 lung 14% | NCI-H322M lung 35.6% | A549/ATCC NSCLC 13.4% | 786-0 renal 20.6%
active: NCI-H23 lung -8.66% | HOP-62 NSCLC 2.56% | NCI-H460 lung 6.11% | HOP-92 NSCLC -40% | NCI-H522 lung -35.4% | COLO 205 colon -87.9%

S=c1[nH]c(=S)c2c(-c3ccccc3)c(-c3ccccc3)oc2[nH]1
inactive: NCI-H23 lung 97.8% | NCI-H226 lung 92.7% | NCI-H322M lung 118% | HOP-62 NSCLC 92.6% | NCI-H460 lung 108% | HOP-92 NSCLC 100% | NCI-H522 lung 97.5% | A549/ATCC NSCLC 95.7% | 786-0 renal 103% | COLO 205 colon 120%

N[C@H]1CCC[C@@H]1NCCCCN1C(=O)c2cccc3cc([N+](=O)[O-])cc(c23)C1=O
inactive: NCI-H23 lung 47.7% | NCI-H226 lung 34.4% | NCI-H322M lung 53.4% | HOP-62 NSCLC 38.4% | NCI-H460 lung 13.7% | HOP-92 NSCLC 30.1% | NCI-H522 lung 38.4% | A549/ATCC NSCLC 27.6% | 786-0 renal 31% | COLO 205 colon 26%

CO[C@H](C(=O)[C@@H](O)[C@@H](C)O)[C@@H]1Cc2cc3cc(O[C@H]4C[C@@H](O[C@H]5C[C@@H](O)[C@H](O)C(C)O5)[C@H](O)C(C)(O)O4)cc(O)c3c(O)c2C(=O)[C@H]1O[C@H]1C[C@@H](O[C@H]2C[C@@H](O[C@H]3C[C@@H](OC)[C@H](O)C(C)O3)[C@@H](O)C(C)O2)[C@H](O)C(C)O1 (some centres undefined)
inactive: NCI-H23 lung 16.4% | NCI-H322M lung 21.1% | NCI-H460 lung 12.9% | HOP-92 NSCLC 25.2% | 786-0 renal 26.6%
active: NCI-H226 lung -29.7% | HOP-62 NSCLC 1.64% | NCI-H522 lung -17.6% | A549/ATCC NSCLC 6.26% | COLO 205 colon -42.4%

CC1(C)[C@@H](O[C@@H]2OC[C@@H](O[C@@H]3O[C@H](CO)[C@@H](O)[C@H](O)[C@H]3O[C@@H]3OC[C@@H](O)[C@H](O)[C@H]3O)[C@H](O)[C@H]2O[C@@H]2O[C@H](CO)[C@@H](O)[C@H](O)[C@H]2O)CC[C@]2(C)[C@H]3CC[C@]45OC[C@@]6(CC[C@](C)(C=O)C[C@H]64)[C@H](O)C[C@@]5(C)[C@]3(C)CC[C@@H]12
active: NCI-H23 lung -55.1% | NCI-H226 lung -65.2% | NCI-H322M lung -86.9% | HOP-62 NSCLC -82.9% | NCI-H460 lung -63% | HOP-92 NSCLC -63.7% | NCI-H522 lung -89.7% | A549/ATCC NSCLC -73.6% | 786-0 renal -75% | COLO 205 colon -93.9%

COc1ccc(C(=O)Cn2c(C(=O)c3ccc(OC)cc3)nc3ccccc32)cc1
inactive: NCI-H23 lung 50.5% | NCI-H226 lung 37.4% | NCI-H322M lung 76.6% | HOP-62 NSCLC 37.8% | NCI-H460 lung 10.5% | HOP-92 NSCLC 45.2% | A549/ATCC NSCLC 41.3% | 786-0 renal 36.3% | COLO 205 colon 38.8%
active: NCI-H522 lung -27.7%

O=C1c2ccccc2C(=O)c2c1cc1c(c2[N+](=O)[O-])OCO1
inactive: NCI-H226 lung 25.9% | NCI-H322M lung 46.9%
active: NCI-H23 lung 4.14% | HOP-62 NSCLC 3.82% | NCI-H460 lung 3.42% | HOP-92 NSCLC -3.71% | NCI-H522 lung -46.6% | 786-0 renal 2.64%

O=C(Nc1ccccc1[N+](=O)[O-])c1ccc(Cl)c(Cl)c1
inactive: NCI-H23 lung 86.6% | NCI-H226 lung 79.9% | NCI-H322M lung 101% | HOP-62 NSCLC 102% | NCI-H460 lung 93.4% | HOP-92 NSCLC 69.7% | NCI-H522 lung 69.9% | 786-0 renal 105% | COLO 205 colon 110%

CN(CCC(=O)c1ccccc1)CCC(=O)c1ccccc1
inactive: NCI-H23 lung 91.5% | NCI-H226 lung 97.4% | NCI-H322M lung 96.4% | HOP-62 NSCLC 100% | NCI-H460 lung 97.9% | HOP-92 NSCLC 72.6% | 786-0 renal 65.4%
active: NCI-H522 lung -87.7%

S=c1nc2oc(-c3ccccc3)c(-c3ccccc3)c2c(/N=C\c2ccco2)[nH]1
inactive: NCI-H23 lung 88.2% | NCI-H226 lung 102% | NCI-H322M lung 105% | HOP-62 NSCLC 82.5% | NCI-H460 lung 115% | HOP-92 NSCLC 92.4% | NCI-H522 lung 86.1% | 786-0 renal 97% | COLO 205 colon 120%

N#Cc1ccc(O)c(C2=NCC(Cc3ccccc3)O2)c1 (centres undefined)
active: NCI-H522 lung -17.5%
inactive: NCI-H23 lung 54.5% | NCI-H226 lung 65.9% | NCI-H322M lung 59.9% | HOP-62 NSCLC 24.1% | NCI-H460 lung 23.5% | HOP-92 NSCLC 65% | 786-0 renal 38.7% | COLO 205 colon 60.7%

N#C/C(=C\C=C\c1ccc(-c2cc(Cl)ccc2Cl)o1)c1nc2ccccc2s1
inactive: NCI-H23 lung 83.7% | NCI-H226 lung 78.3% | NCI-H322M lung 95% | HOP-62 NSCLC 87.7% | NCI-H460 lung 103% | HOP-92 NSCLC 89.1% | NCI-H522 lung 94.4% | 786-0 renal 102% | COLO 205 colon 92.9%

Nc1c(C(=O)Nc2cccc(Cl)c2)sc2nc3c(cc12)CCCC3
inactive: NCI-H23 lung 103% | NCI-H226 lung 83.6% | NCI-H322M lung 108% | HOP-62 NSCLC 91.8% | NCI-H460 lung 100% | HOP-92 NSCLC 82.7% | NCI-H522 lung 80.3% | A549/ATCC NSCLC 81.7% | 786-0 renal 89% | COLO 205 colon 92.2%

N#CC1CCc2c(c(-c3ccc4nc(N)sc4c3)nc3ccc4[nH]ncc4c23)C1 (centres undefined)
inactive: NCI-H23 lung 36.9% | NCI-H226 lung 51.1% | NCI-H322M lung 70.5% | HOP-62 NSCLC 54.5% | NCI-H460 lung 12.4% | HOP-92 NSCLC 70.3% | NCI-H522 lung 40.2% | 786-0 renal 49.3%

CCOc1cccc(/C=N/NC(=O)c2cccc(Nc3ccnc(C(F)(F)F)c3)c2)c1O
inactive: NCI-H23 lung 24.9% | NCI-H226 lung 32.9% | NCI-H322M lung 36.5% | HOP-62 NSCLC 12.3% | HOP-92 NSCLC 51.3% | NCI-H522 lung 40.4% | COLO 205 colon 37%
active: NCI-H460 lung 7.86% | 786-0 renal 2.63%

Cc1cccc(-c2nc(Nc3ccc4ncsc4c3)c3ccccc3n2)n1
inactive: NCI-H23 lung 57.8% | NCI-H226 lung 84.9% | NCI-H322M lung 93.5% | HOP-62 NSCLC 80.2% | NCI-H460 lung 36.1% | HOP-92 NSCLC 110% | NCI-H522 lung 56% | A549/ATCC NSCLC 34.5% | 786-0 renal 87.7% | COLO 205 colon 12.8%

O=c1cc(-c2ccccc2)[nH]c2ncc(-c3ccc(F)cc3)n12
inactive: NCI-H23 lung 72.2% | NCI-H226 lung 86.6% | NCI-H322M lung 94.2% | HOP-62 NSCLC 67.7% | NCI-H460 lung 47.4% | HOP-92 NSCLC 54.9% | NCI-H522 lung 36% | A549/ATCC NSCLC 66.2% | 786-0 renal 79.5% | COLO 205 colon 77.4%

Fc1ccc2[nH]cc(-c3nc(-c4c[nH]c5ccncc45)cs3)c2c1
inactive: NCI-H23 lung 49.3% | NCI-H226 lung 68.6% | HOP-92 NSCLC 28.6%
active: NCI-H322M lung -5.67% | HOP-62 NSCLC -73.6% | NCI-H460 lung -71.5% | NCI-H522 lung -61.1% | 786-0 renal -92.9% | COLO 205 colon -72.9%

O=C(NCc1cccc(CNC(=O)Nc2nc3ccccc3[nH]2)c1)Nc1nc2ccccc2[nH]1
active: NCI-H23 lung -65.1% | NCI-H226 lung -22.2% | NCI-H322M lung -7.92% | HOP-62 NSCLC -46.2% | NCI-H460 lung -52.9% | HOP-92 NSCLC -27.7% | NCI-H522 lung 1.54% | 786-0 renal -42.8% | COLO 205 colon -2.34%

O=S(=O)(NCCNc1nccc(-c2c(-c3cccc(O)c3)nc3occn23)n1)c1ccc(Br)cc1
inactive: NCI-H23 lung 53.2% | NCI-H226 lung 37.1% | NCI-H322M lung 42.3% | HOP-62 NSCLC 45.2% | NCI-H460 lung 31.2% | HOP-92 NSCLC 33.2% | NCI-H522 lung 24.5% | 786-0 renal 45.8% | COLO 205 colon 18.4%

CS(=O)(=O)c1nnc(-c2ccccc2)s1
inactive: NCI-H23 lung 99.4% | NCI-H226 lung 113% | NCI-H322M lung 111% | HOP-62 NSCLC 85.5% | NCI-H460 lung 111% | HOP-92 NSCLC 103% | NCI-H522 lung 11.6% | 786-0 renal 88.7% | COLO 205 colon 77.3%

O=C(/C=C/C12c3ccccc3C(c3ccccc31)C1C(=O)NC(=O)C12)c1ccc(Br)cc1 (centres undefined)
inactive: NCI-H23 lung 50% | NCI-H226 lung 94.4% | NCI-H322M lung 55.8% | HOP-62 NSCLC 56.3% | NCI-H460 lung 34.6% | HOP-92 NSCLC 74.5% | NCI-H522 lung 47.1% | 786-0 renal 69.2% | COLO 205 colon 58.8%
